Assay [1] in a line: Primary fluorescence-based thiol-reactive (MSTI) qHTS assay for identification of artifact compounds. (AID 1845221).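 For activity change, negative = thiol reactive: series mostly up to about 54 µM; thiol-reactive compounds lower the probe fluorescence signal.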 Note: nearly all actives have a fitted effect of over 65% in size. Note: potency is the fitted concentration of half-maximal effect. In a few lines: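 MSTI probe at 4 uM final in 2% DMSO/PBS pH 7.4; compounds, 1 h at room temperature in dark. Fluorescence Ex/Em 525/598 nm, normalised to Acetyl-MSTI and MSTI, fitted to 4-parameter Hill.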
Background: qHTS replaces the single test concentration by a dilution series.

Assay [2] concerns Nanoluciferase (engineered Oplophorus gracilirostris luciferase). The experiment in a line: Primary Nanoluciferase (NLuc) qHTS assay for identification of artifact compounds. (AID 1845222).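 Note: NLuc secreted into diluted conditioned medium of S16 cells; series mostly up to about 54 µM; 0% = DMSO and -100% = no enzyme.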 The essentials:
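S16 cell supernatant NLuc, 1:55; cpds qHTS; 15 min RT dark; Nano-Glo substrate 1:100, 5 min; luminescence; Hill fit of % inhibition.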

Assay [3] is described as follows: Primary redox qHTS assay for identification of artifact compounds. (AID 1845223).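 Note: 0% = DMSO and 100% = reference compound.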 The essentials:
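Redox-cycling detection via DTT (250 uM final) oxidation coupled to Amplex Red (25 uM)/HRP (250 mU/mL) in HBSS. 15 min preincubation plus 30 min after DTT, room temperature. Ex/Em 525/598 nm; 4-parameter Hill fit against DMSO and 10 uM DA3003.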

Unmarked numbers belong to inactive results. Records with an inconclusive call do not appear. Calls of active or inactive are those of the source. Calls come from the whole dose curve; as a rule, active = well fitted curve in the direction sought with a large enough effect; inconclusive = small, poorly fitted or top-dose-only effect, or another doubt; inactive = no such curve, though single readings can be large; an effect the other way counts as inactive or inconclusive.

In the case of `O=C(O)C[C@H]1CCC(=O)[C@@H]1C/C=C\CCOC1OC(CO)C(O)C(O)C1O` (stereo partly specified), the Potency in assay [1] is 7.36 µM (active). Moreover, the Potency result in assay [2] and in assay [3] was “inactive” throughout.

Take `C[C@]12CCC[C@](C)(C(=O)O)C1CCC13C=C(CO)C(CCC12)C3` (stereo partly specified): the Potency result in assay [1], in assay [2] and in assay [3] was “inactive” each time.

Regarding `C/C=C(\C)C(=O)O[C@H]1[C@H](O)[C@]2(COC(C)=O)[C@H](O)C[C@]3(C)C(=CCC4[C@@]5(C)CC[C@H](O[C@@H]6O[C@H](C(=O)O)[C@@H](O[C@@H]7O[C@H](CO)[C@@H](O)[C@H](O)[C@H]7O)[C@H](O)[C@H]6O[C@@H]6O[C@H](CO)[C@@H](O)[C@H](O)[C@H]6O)[C@](C)(CO)C5CC[C@]43C)[C@@H]2CC1(C)C` (stereo partly specified), in assay [1], the activity change, negative = thiol reactive was 113% [at 11.5 µM]. Also, the activity, negative = inhibition in assay [2] was 4.32% [at 11.6 µM]. Besides, in assay [3], the redox activity (% of DA3003) is 2.47% [at 11.5 µM].

Consider `O=C(c1ccccn1)c1cnn2c(-c3ccncc3)ccnc12`, for which the Potency result in assay [1], in assay [2] and in assay [3] was “inactive” each time.

Take `Cc1nn(C)c(COc2ccc(N3CCN(S(=O)(=O)N(C)C)CC3)cc2)c1-c1cccc2c(CCCOc3cccc4ccccc34)c(C(=O)O)n(CCN3CCOCC3)c12`: the Potency entry in assay [1], in assay [2] and in assay [3] was “inactive” in each case.

As to `COc1cccc(-n2nc(C(=O)O)cc2-c2ccc(C3CCCCC3)c(Cl)c2)c1`, the Potency result in assay [1], in assay [2] and in assay [3] was “inactive” throughout.

As to `COc1cc(/C=C/C(=O)O[C@H]2[C@H](O)[C@@H](CO)O[C@@]2(CO)O[C@H]2O[C@H](COC(=O)c3ccc(O)cc3)[C@@H](O)[C@H](O)[C@H]2O)cc(OC)c1OC`, the Potency result in assay [1], in assay [2] and in assay [3] was “inactive” each time.
